The results in this text go back to PubChem BioAssay.

Molecules are shown by their SMILES. Active and inactive are the calls of the source.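 How the source made its calls, unless noted: active means compound raises insulin release from rat beta cells at 5 mM glucose, no numeric limit stated; inactive means the rest.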

The nature of test [1]: stimulators of insulin release from INS-1E, primary screen, cell-based, 5 mM glucose, NPC library (AID 1117329). As to conditions: rat INS-1E insulin secretion, at 10 µM, stronger effect = higher value.
Test [2] can be described thus: growth inhibition of GSK3B-pretreated HCT116 cells – cell-based, CellTiter-Glo, 0.2 to 20 µM (AID 1117336;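 active means compounds lowering colon cancer cell viability after pretreatment blocking the GSK3B kinase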). Conditions: HCT116 viability after GSK3B inhibitor, at 20 µM, stronger effect = higher value. Background: In ATP-based viability assays light output follows the ATP content of the culture.
A short description of test [3]: inhibition of endothelial tube formation, primary screen, imaging, VEGF stimulated, CD31 staining, tube area, NPC library (AID 1117340;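 active means compound that reduces growth-factor-driven endothelial tube area in a mixed cell culture, no cutoff stated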). As to conditions: VEGF-stimulated ADSC/ECFC co-culture, at 10 µM, stronger effect = higher value.
A short description of test [4]: glucagon-like peptide 1 release enhancers, primary assay, NCI-H716 cell line, NPC library (AID 1117341;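 active means compound raises GLP1 secretion from the human gut endocrine cells, with no numeric limit stated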). As to conditions: NCI-H716 cells, at 10 µM, stronger effect = higher value.
Test [5] in a line: HCT116 colon cancer cell growth inhibition, primary screen, CellTiter-Glo luminescence, NPC library (AID 1117342;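 active means compounds that lower survival of HCT116 colon cancer cells in the luminescence readout, no numeric limit stated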). Conditions: at 20 µM (top of the series).
The nature of test [6]: CellTiter-Glo luminescent readout of SW480 viability loss, NPC library primary (AID 1117343;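 active means compounds that lower viability of the colon cancer cells in the luminescence readout, with no numeric limit stated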). Conditions: CellTiter-Glo luminescence; at 20 µM (top of the series).
Test [7] can be described thus: decreased DLD-1 cellular survival, CellTiter-Glo luminescent readout, NPC compound collection, primary HTS (AID 1117346;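 active means compounds that lower survival of DLD-1 colon cancer cells in the luminescence readout, no cutoff given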). As to conditions: DLD-1 viability, CellTiter-Glo luminescence; at 20 µM (top of the series).
A short description of test [8]: modulation of C. elegans fzo-1 (AID 1259413; call rule not given here;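 further: fzo-1 mutant C. elegans worms in liquid wells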). As to conditions: C. elegans fzo-1 modulator screen, mean read-out; stronger effect = higher value.
A short description of test [9]: differential killing of epithelial or mesenchymal cells, primary screen, imaging, PC-3E GFP, TEM4-18 mCherry, co-culture (AID 1345086;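 active means compounds killing one labelled cell type while sparing the other, by normalised counts and ratio limits, not self-fluorescent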;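 on all read-outs here: cells exposed to compound for 72 h before imaging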;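 on red/green cell ratio (normalised): normalised mesenchymal count divided by normalised epithelial count so high means epithelial killing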). As to conditions: imaging cell counts, at 1 µM; for red/green cell ratio (normalised): actives lie on both sides, counts scaled to control wells, 1 = unselective.
Setting [10] is: measured here: epithelial PC-3E GFP cell survival.
Where [11] appears, read: measured here: mesenchymal TEM4-18 mCherry cell survival.

In the case of `CC(C)(C(=O)c1cccnc1)c1cccnc1`, the insulin secretion stimulation in [1] was 0.7% (inactive). Besides, the viability decrease in test [2] is -5.6% (inactive). For the same molecule, the tube area decrease in [3] is 4.4% (inactive). Further, the GLP1 secretion stimulation in test [4] is 0.8% (inactive). For the same molecule, in test [5], the inhibition of viability is 0.97% (inactive). Besides, the viability decrease (inhibition) in test [6] was 1.2% (inactive); in [7] it was -9.4% (inactive). For the same molecule, the mean signal in test [8] is 259 (inactive). Besides, in test [9], the red/green cell ratio (normalised) was 0.85 (inactive). Besides, the figures for the normalised cell number in test [9] (setting [10]) and in test [9] (setting [11]) were 1.21 and 1.04, respectively.

Take `COC(=O)C1=C(C)NC(C)=C(C(=O)O[C@@H]2CCCN(Cc3ccccc3)C2)[C@@H]1c1cccc([N+](=O)[O-])c1`: the insulin secretion stimulation in test [1] was 1.9% (inactive). Further, the viability decrease in [2] was 110% (active). The tube area decrease in test [3] is 52.9% (active). In addition, the GLP1 secretion stimulation in test [4] is -0.5% (inactive). For the same molecule, the inhibition of viability in test [5] was 109% (active). Further, the viability decrease (inhibition) is 131% (active) in test [6] and 101% (active) in test [7]. For the same molecule, the mean signal in [8] is 249 (inactive).

Consider `Cc1cccc(C)c1NC(=O)C(C)N` (stereo not given), for which, in [1], the insulin secretion stimulation is 0.2% (inactive). In addition, the viability decrease in test [2] is -2.3% (inactive). Further, in test [3], the tube area decrease was -7.9% (inactive). Further, in test [4], the GLP1 secretion stimulation is -0.6% (inactive). The inhibition of viability in test [5] is -4.1% (inactive). For the same molecule, the viability decrease (inhibition) in [6] was 0.1% (inactive); in test [7], -5.7% (inactive). The mean signal in test [8] is 270 (inactive). In addition, in test [9], the red/green cell ratio (normalised) is 0.66 (inactive). The normalised cell number in [9] (setting [10]) was found to be 1.32; in test [9] (setting [11]), 0.88.

Take `CO[C@H]1C=CO[C@@]2(C)Oc3c(C)c(O)c4c(O)c(c(/C=N/N5CCN(C)CC5)c(O)c4c3C2=O)NC(=O)/C(C)=C\C=C[C@H](C)[C@H](O)[C@@H](C)[C@@H](O)[C@@H](C)[C@H](OC(C)=O)[C@@H]1C`: the insulin secretion stimulation in test [1] was 1.4% (inactive). Besides, the viability decrease in test [2] is 67.8% (active). Further, the tube area decrease in test [3] was 48.6% (active). Moreover, the GLP1 secretion stimulation in test [4] was -1.8% (inactive). Also, the inhibition of viability in [5] is 67.5% (active). In addition, the viability decrease (inhibition) in test [6] was 87.1% (active); in [7] it was 65.6% (active). For the same molecule, in [8], the mean signal is 243 (inactive).

Turning to `O=C1[C@H]2CCCC[C@H]2C(=O)N1CCCCN1CCN(c2nsc3ccccc23)CC1`, the insulin secretion stimulation in test [1] was 5.5% (inactive). In addition, the viability decrease in test [2] is 70.3% (active). The tube area decrease in test [3] is 25.8% (inactive). Further, the GLP1 secretion stimulation in test [4] is 9% (inactive). Moreover, in [5], the inhibition of viability was 88.1% (active). The viability decrease (inhibition) in [6] was 115% (active); in [7] it was 99.8% (active). Moreover, the mean signal in test [8] was 254 (inactive).

Regarding `Nc1nc2c(ncn2CCC(CO)CO)c(=O)[nH]1`, in test [1], the insulin secretion stimulation was -2.4% (inactive). Moreover, in test [2], the viability decrease is 0.03% (inactive). Also, in [3], the tube area decrease was 11.3% (inactive). The GLP1 secretion stimulation in test [4] is 1.1% (inactive). Further, the inhibition of viability in test [5] was 6.65% (inactive). Moreover, the viability decrease (inhibition) in test [6] was 47.6% (inactive); in [7], -0.57% (inactive). Moreover, the mean signal in test [8] was 282 (inactive). Moreover, the red/green cell ratio (normalised) in test [9] was 1 (inactive). The normalised cell number in test [9] (setting [10]) and in test [9] (setting [11]) was 0.96 each time.

As for `COc1cc(C)c(Cc2cnc(N)nc2N)cc1OC`, the insulin secretion stimulation in test [1] was 1.7% (inactive). Also, the viability decrease in [2] was -7.75% (inactive). In addition, the tube area decrease in test [3] is 11.1% (inactive). Moreover, in test [4], the GLP1 secretion stimulation is 0.8% (inactive). In [5], the inhibition of viability is 6.8% (inactive). For the same molecule, the viability decrease (inhibition) in test [6] is 11.5% (inactive); in [7], -5.75% (inactive). In test [8], the mean signal was 249 (inactive).

Regarding `CCCN1CCCC[C@H]1C(=O)Nc1c(C)cccc1C`, in test [1], the insulin secretion stimulation is 31% (active). Moreover, the viability decrease in [2] was -8% (inactive). Besides, the tube area decrease in [3] was -2.1% (inactive). Besides, in test [4], the GLP1 secretion stimulation is 3.3% (inactive). For the same molecule, the inhibition of viability in test [5] was 3.1% (inactive). For the same molecule, the viability decrease (inhibition) in test [6] was -17% (inactive); in test [7], 6.9% (inactive). In test [8], the mean signal was 274 (inactive).

`CCOC(=O)OC(C)OC1=C(C(=O)Nc2ccccn2)N(C)S(=O)(=O)c2ccccc21` (stereo not given): the insulin secretion stimulation in [1] was 0.55% (inactive). Also, in test [2], the viability decrease was 5.8% (inactive). The tube area decrease in [3] is -1.1% (inactive). Moreover, the GLP1 secretion stimulation in test [4] is 1% (inactive). In addition, the inhibition of viability in test [5] is 8.6% (inactive). For the same molecule, the viability decrease (inhibition) in [6] was -18.8% (inactive); in test [7], -0.2% (inactive). For the same molecule, the mean signal in test [8] was 259 (inactive). For the same molecule, the red/green cell ratio (normalised) in [9] is 1.19 (inactive). The normalised cell number was 0.84 in [9] (setting [10]) and 1 in [9] (setting [11]).

Consider `O=C(CCNNC(=O)c1ccncc1)NCc1ccccc1`, for which the insulin secretion stimulation in test [1] is -2.7% (inactive). For the same molecule, the viability decrease in test [2] was 29.1% (inactive). Also, the tube area decrease in test [3] was -20.5% (inactive). In [4], the GLP1 secretion stimulation is 0.6% (inactive). In addition, the inhibition of viability in test [5] is -8.3% (inactive). The viability decrease (inhibition) in test [6] was 81.2% (active); in test [7], 31.8% (inactive). Besides, in test [8], the mean signal was 273 (inactive). Besides, the red/green cell ratio (normalised) in [9] was 1.02 (inactive). For the same molecule, the normalised cell number worked out at 1.02 in [9] (setting [10]) and 1.04 in test [9] (setting [11]).

For the molecule `COC(=O)CCc1ccc(OCC(O)CNC(C)C)cc1` (stereo not given), in [1], the insulin secretion stimulation is 6.9% (inactive). The viability decrease in [2] was -7.2% (inactive). In addition, in [3], the tube area decrease was -8.1% (inactive). Moreover, in test [4], the GLP1 secretion stimulation was -0.5% (inactive). Moreover, the inhibition of viability in test [5] is 18.6% (inactive). For the same molecule, the viability decrease (inhibition) was 39.7% (inactive) in test [6] and 16.8% (inactive) in test [7]. The mean signal in [8] was 266 (inactive).

For `CN(C)CC[C@@H](c1ccc(Br)cc1)c1ccccn1`, the insulin secretion stimulation in [1] is 81.9% (active). Moreover, the viability decrease in test [2] was -41.6% (inactive). Besides, the tube area decrease in test [3] was -18.3% (inactive). Besides, the GLP1 secretion stimulation in test [4] is 1.6% (inactive). The inhibition of viability in test [5] was 27.2% (inactive). Besides, the viability decrease (inhibition) in test [6] was 30.9% (inactive); in test [7], 10.2% (inactive). For the same molecule, the mean signal in [8] was 234 (inactive).

For the molecule `NCC1CCC(C(=O)Oc2ccc(CCC(=O)O)cc2)CC1` (stereo not given), in [1], the insulin secretion stimulation is -2.1% (active). Further, in [2], the viability decrease is 1.9% (inactive). For the same molecule, in test [3], the tube area decrease is 4.4% (inactive). Besides, the GLP1 secretion stimulation in [4] was 1.4% (inactive). In addition, in [5], the inhibition of viability was -7.95% (inactive). Moreover, the viability decrease (inhibition) in test [6] was 17.7% (inactive); in test [7] it was 3.17% (inactive). For the same molecule, in [8], the mean signal is 243 (inactive).

In the case of `COc1ccc(C(=O)NCc2ccc(OCCN(C)C)cc2)cc1OC`, the insulin secretion stimulation in test [1] was 0.75% (inactive). In [2], the viability decrease was -2.9% (inactive). Also, in test [3], the tube area decrease was 4.2% (inactive). For the same molecule, the GLP1 secretion stimulation in test [4] was -0.4% (inactive). For the same molecule, the inhibition of viability in test [5] is 7% (inactive). For the same molecule, the results for the viability decrease (inhibition) in test [6] and in test [7] were -4.6% (inactive) and -7.9% (inactive), respectively. For the same molecule, the mean signal in test [8] was 262 (inactive). Also, the red/green cell ratio (normalised) in test [9] was 0.88 (inactive). The normalised cell number was determined as 1.24 in test [9] (setting [10]) and 1.1 in test [9] (setting [11]).

Turning to `Cc1ncc([N+](=O)[O-])n1CC(O)CCl` (stereo not given), in [1], the insulin secretion stimulation was -1.6% (inactive). In [2], the viability decrease is -3.65% (inactive). In addition, the tube area decrease in test [3] is -4.9% (inactive). Further, in test [4], the GLP1 secretion stimulation is -0.1% (inactive). Moreover, the inhibition of viability in test [5] is 0.2% (inactive). Also, the values for the viability decrease (inhibition) in test [6] and in test [7] were -45.6% (inactive) and -4.95% (inactive), respectively. Further, the mean signal in test [8] was 246 (inactive). Besides, in test [9], the red/green cell ratio (normalised) is 1.07 (inactive). For the same molecule, the results for the normalised cell number in test [9] (setting [10]) and in test [9] (setting [11]) were 1.1 and 1.18, respectively.

On to `CCc1c(C)[nH]c2c1C(=O)C(CN1CCOCC1)CC2` (stereo not given), for which the insulin secretion stimulation in [1] is 1.8% (inactive). Also, in [2], the viability decrease is 2.2% (inactive). Also, in [3], the tube area decrease was -10.5% (inactive). Moreover, in test [4], the GLP1 secretion stimulation was 5.2% (inactive). In addition, the inhibition of viability in test [5] is -24.1% (inactive). The viability decrease (inhibition) is -3.8% (inactive) in test [6] and -11% (inactive) in test [7]. Further, in test [8], the mean signal was 257 (inactive). Besides, the red/green cell ratio (normalised) in [9] is 1.03 (inactive). In addition, the figures for the normalised cell number in [9] (setting [10]) and in test [9] (setting [11]) were 0.94 and 0.96, respectively.

For `CCOC(=O)C1=C(C)NC(C)=C(C(=O)OCC)C1c1ccccc1/C=C/C(=O)OC(C)(C)C`, in [1], the insulin secretion stimulation is 0.3% (inactive). Also, in test [2], the viability decrease was 117% (active). Besides, the tube area decrease in test [3] is 101% (active). In addition, the GLP1 secretion stimulation in test [4] is -0.4% (inactive). In addition, the inhibition of viability in test [5] is 124% (active). Further, the values for the viability decrease (inhibition) in [6] and in test [7] were 158% (active) and 101% (active), respectively. In addition, the mean signal in test [8] is 249 (inactive).
